Several values for one entry are separate records, joined by “and”; a condition that tells them apart may be missing. Equal entries are not always repeated. Inconclusive results are not listed. Entries that show only a call come without a potency. Some compounds were tested as several samples or in several runs, with calls that do not always agree. Activity calls are given as the source filed them. Unless noted, the call rests on the fitted dose curve; in most records, active means well fitted curve in the direction sought with a large enough effect in the repeat runs; inconclusive means weak or mixed curves; inactive means no such curve, though single readings can be large; an effect the other way counts as inactive or inconclusive.
Legend:
[1] = qHTS assay to identify small molecule antagonists of the estrogen related receptor (ERR) signaling pathway from Tox21 library - cell viability counter screen (AID 1224834); further: nearly all actives have a fitted effect of over 30% in size; further: potency means the concentration at half of the fitted maximal effect
Summary of the method: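 ERR reporter cells were plated 6 h before compound addition, then exposed to test compounds in DMSO for 17.5 h at 37 C. Viability was read as CellTiter-Fluor fluorescence after a 30-minute incubation at 37 C.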

[2] = target: Luciferin 4-monooxygenase (Photinus pyralis) (UniProt P08659); assay: qHTS assay to identify small molecule inhibitors of firefly luciferase (AID 1224835); further: nearly all actives have a fitted effect of over 25% in size; further: potency means the concentration at half of the fitted maximal effect
Summary of the method: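 Quantitative HTS format; KM concentrations of both substrates. Purified P. pyralis FLuc activity quantified from luminescence images.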

[3] = qHTS assay to identify small molecule agonists of the constitutive androstane receptor (CAR) signaling pathway - cell viability counter screen (AID 1224836); further: nearly all actives have a fitted effect of over 45% in size; further: potency means the concentration at half of the fitted maximal effect
Summary of the method: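 Viability read-out: CellTiter-Fluor fluorescence after 23 h compound exposure at 37 C/5% CO2 in double-stable HepG2-CYP2B6-hCAR cells, with PK11195 present at 0.75 uM final; compounds tested in 15-point titration.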

[4] = qHTS assay to identify small molecule antagonists of the constitutive androstane receptor (CAR) signaling pathway - cell viability counter screen (AID 1224837); further: nearly all actives have a fitted effect of over 45% in size
Summary of the method: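 HepG2 cells stably expressing hCAR and a CYP2B6-2.2kb reporter were plated and pre-incubated 4 hr at 37 C/5% CO2, then given compounds at 15 concentrations plus 50 nM CITCO (final). After 23 hr, viability was read by CellTiter-Fluor fluorescence.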

[5] = target: Nuclear receptor subfamily 1 group I member 3 (Homo sapiens) (UniProt Q14994); assay: qHTS assay to identify small molecule antagonists of the constitutive androstane receptor (CAR) signaling pathway (AID 1224838); further: nearly all actives have a fitted effect of over 40% in size
Summary of the method: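 HepG2 cells stably co-transfected with hCAR and a CYP2B6-2.2kb luciferase reporter were seeded 4 h before compound addition at 15 concentrations. Cells were stimulated with 50 nM CITCO (final) for 24 h at 37 C; luciferase luminescence was then read.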

[6] = qHTS assay to identify small molecule antagonists of the estrogen related receptor signaling pathway with the pleiotropic PPARgamma coactivator (PGC) from Tox21 10K library - cell viability counter screen (AID 1224840; active means well fitted cell-killing curve with a large enough effect in the repeat runs, not every such curve was filed as active; further: nearly all actives have a fitted effect of over 40% in size; further: potency means the concentration at half of the fitted maximal effect)
Summary of the method: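 PGC/ERR cells were seeded at 2,000 cells/well and left 6 hours at 37 C/5% CO2 before pin-tool addition of compounds in DMSO. After 17.5 hours at 37 C, CellTiter-Fluor was added and fluorescence read 30 minutes later.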

[7] = qHTS assay to identify small molecule antagonists of the estrogen related receptor signaling pathway with the pleiotropic PPARgamma coactivator (PGC) from Tox21 10K library (AID 1224841; call rule not given here; further: actives are mostly falling curves and most rising ones were filed inactive; nearly all actives have a fitted effect of over 50% in size; further: potency means the concentration at half of the fitted maximal effect)
Summary of the method: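 PGC/ERR reporter cells were seeded at 2,000 cells/well and held 6 hours at 37 C/5% CO2 before pin-tool addition of compounds in DMSO. After 18 hours at 37 C, One-Glo was added and luminescence read after 30 minutes at room temperature.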

[8] = qHTS assay to identify small molecule agonists of the estrogen related receptor signaling pathway with the pleiotropic PPARgamma coactivator (PGC) from Tox21 10K library (AID 1224842); further: nearly all actives have a fitted effect of over 15% in size
Summary of the method: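 PGC/ERR reporter cells (NTP line) were seeded 2,000 per well, rested 6 h at 37 C/5% CO2, then pin-dosed with compounds in DMSO for 18 h at 37 C; luciferase read by One-Glo luminescence after 30 min at room temperature.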

[9] = target: Thyrotropin receptor (Homo sapiens) (UniProt P16473); assay: qHTS assay to identify small molecule agonists of the thyroid stimulating hormone receptor (TSHR) signaling pathway (AID 1224843; calls by dose curve; further: nearly all actives have a fitted effect of over 45% in size)
Summary of the method: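 Cell line HEK293 with TSHR; density 800/well. Exposure 30 min RT. Readout HTRF cAMP (cAMP-d2/anti-cAMP-cryptate), 1 h RT before reading.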

[10] = qHTS assay to identify small molecule agonists of the hypoxia (HIF-1) signaling pathway - cell viability counter screen (AID 1224844; calls by dose curve; further: nearly all actives have a fitted effect of over 50% in size; further: potency means the concentration at half of the fitted maximal effect)
Summary of the method: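 HRE-bla ME-180 cells in medium with 0.5% dialyzed FBS were preincubated 5 hrs at 37C, exposed to compounds for 17 hrs, then viability was read as CellTiter-Glo luminescence after 30 min at room temperature, in the reporter wells.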

[11] = qHTS assay to identify small molecule agonists of H2AX (AID 1224845; active means well fitted activation curve with a large enough effect in the signal ratio in the repeat runs, not every such curve was filed as active; the % refers to the signal ratio)
Summary of the method: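 Wild-type CHO-K1 cells plated overnight, then exposed 3 hr at 37C to compounds at 15 concentrations (0.76% DMSO). Lysed, then HTRF anti-pH2AX(S139)-cryptate/anti-H2AX-d2 detection after 24 hr at room temperature; emissions 665 and 620 nm.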

[12] = qHTS assay to identify small molecule agonists of the hypoxia (HIF-1) signaling pathway (AID 1224846; active means well fitted activation curve with a large enough effect in the signal ratio in the repeat runs, not every such curve was filed as active; the % refers to the signal ratio)
Summary of the method: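 HRE-bla ME-180 cells (beta-lactamase reporter under hypoxia response element) were plated at 2,000 cells/well in medium with 0.5% dialyzed FBS, rested 5 hrs, then given compounds in DMSO for 17 hrs at 37C, 5% CO2. Reporter induction was read with CCF4-AM FRET substrate.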

[13] = qHTS assay to identify small molecule agonists of H2AX - cell viability counter screen (AID 1224847; calls by dose curve; further: nearly all actives have a fitted effect of over 30% in size; further: potency means the concentration at half of the fitted maximal effect)
Summary of the method: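 CHO-K1 wt, 1000 cells/well, o/n 37C; cpds 15 conc, 3 h 37C, 0.76% DMSO; CellTiter-Glo, 30 min RT, luminescence.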

[14] = qHTS assay to identify small molecule antagonists of the estrogen related receptor (ERR) signaling pathway from Tox21 library (AID 1224848); further: nearly all actives have a fitted effect of over 50% in size; further: potency means the concentration at half of the fitted maximal effect
Summary of the method: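 Screening used an ERR reporter line supplied by NTP, exposed for 18 h at 37 C to library compounds delivered in DMSO. Signal was luciferase luminescence developed with ONE-Glo at room temperature for 30 min.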

[15] = qHTS assay to identify small molecule agonists of the estrogen related receptor (ERR) signaling pathway from Tox21 library (AID 1224849; calls by dose curve; further: nearly all actives have a fitted effect of over 15% in size); details: ERR reporter cell line, ONE-Glo luciferase, 18 h
Summary of the method: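 ERR reporter cell line (NTP) seeded, rested 6 h at 37 C/5% CO2, then pinned with Tox21 compounds in DMSO. After 18 h at 37 C, ONE-Glo luciferase luminescence was read following 30 min at room temperature.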

[16] = qHTS RealTime-Glo MT Cell Viability Assay in HepG2 cells - 24 hour (AID 1224867); further: nearly all actives have a fitted effect of over 50% in size
Summary of the method: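 Cells + NanoLuc/prosubstrate dispensed (600 cells/well) → 5 h at 37 C/5% CO2 → compounds in DMSO transferred → 40 h incubation at 37 C, luminescence read at 0, 8, 16, 24, 32, 40 h.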

[17] = qHTS RealTime-Glo MT Cell Viability Assay in HEK293 cells - 32 hour (AID 1224868); further: nearly all actives have a fitted effect of over 50% in size; further: potency means the concentration at half of the fitted maximal effect
Summary of the method: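 Tox21 10K qHTS, HEK293, 600 cells/well, RealTime-Glo reagent co-dispensed with cells; 5 h preincubation, compound by pintool, 37 C, luminescence at 0–40 h.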

[18] = A CellTox Green Cytotoxicity Assay to monitor cytotoxicity in HEK293 cells - 0 hour (AID 1224869); further: nearly all actives have a fitted effect of over 50% in size; further: potency means the concentration at half of the fitted maximal effect
Summary of the method: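 HEK293 cells premixed with CellTox Green dye were seeded at 600 cells/well and left 5 h at 37 C/5% CO2 before pin transfer of 23 nL compound in DMSO. Fluorescence from dye bound to dead-cell DNA was read during 40 h treatment.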

[19] = target: Nuclear receptor subfamily 1 group I member 3 (Homo sapiens) (UniProt Q14994); assay: qHTS assay to identify small molecule agonists of the constitutive androstane receptor (CAR) signaling pathway (AID 1224839); further: nearly all actives have a fitted effect of over 15% in size; further: potency means the concentration at half of the fitted maximal effect;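 on activation: HepG2 cells stably carrying human CAR and a CYP2B6 luciferase reporter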
Summary of the method: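 Luminescence read-out (ONE-Glo, 30 min, room temperature) from double-stable HepG2-CYP2B6-hCAR cells exposed 24 h to 15-point compound series in presence of 0.75 uM PK11195 final.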

Chain of Thyrotropin receptor (Homo sapiens) (P16473 whole entry, looked up): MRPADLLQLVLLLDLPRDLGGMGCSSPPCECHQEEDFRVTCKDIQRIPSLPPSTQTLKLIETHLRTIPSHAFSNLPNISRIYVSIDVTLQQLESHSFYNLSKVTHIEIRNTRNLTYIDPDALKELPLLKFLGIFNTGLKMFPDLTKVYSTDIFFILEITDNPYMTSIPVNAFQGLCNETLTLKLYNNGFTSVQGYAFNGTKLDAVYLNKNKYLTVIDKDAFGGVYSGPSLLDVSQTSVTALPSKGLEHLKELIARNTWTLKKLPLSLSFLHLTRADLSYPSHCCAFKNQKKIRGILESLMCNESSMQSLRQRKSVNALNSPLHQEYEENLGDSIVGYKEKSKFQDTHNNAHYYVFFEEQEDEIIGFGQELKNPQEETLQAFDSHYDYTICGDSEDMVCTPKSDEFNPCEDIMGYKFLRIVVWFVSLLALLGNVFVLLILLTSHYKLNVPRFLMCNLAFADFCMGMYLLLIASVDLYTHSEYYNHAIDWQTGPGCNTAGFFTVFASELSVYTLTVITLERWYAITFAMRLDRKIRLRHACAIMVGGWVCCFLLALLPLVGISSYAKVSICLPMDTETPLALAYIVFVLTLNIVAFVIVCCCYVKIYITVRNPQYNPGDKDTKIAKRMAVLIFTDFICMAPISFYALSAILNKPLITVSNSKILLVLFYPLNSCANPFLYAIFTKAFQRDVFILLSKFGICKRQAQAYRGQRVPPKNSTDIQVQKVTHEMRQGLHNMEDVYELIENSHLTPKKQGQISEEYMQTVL
Chain of Luciferin 4-monooxygenase (Photinus pyralis) (P08659 whole entry, looked up): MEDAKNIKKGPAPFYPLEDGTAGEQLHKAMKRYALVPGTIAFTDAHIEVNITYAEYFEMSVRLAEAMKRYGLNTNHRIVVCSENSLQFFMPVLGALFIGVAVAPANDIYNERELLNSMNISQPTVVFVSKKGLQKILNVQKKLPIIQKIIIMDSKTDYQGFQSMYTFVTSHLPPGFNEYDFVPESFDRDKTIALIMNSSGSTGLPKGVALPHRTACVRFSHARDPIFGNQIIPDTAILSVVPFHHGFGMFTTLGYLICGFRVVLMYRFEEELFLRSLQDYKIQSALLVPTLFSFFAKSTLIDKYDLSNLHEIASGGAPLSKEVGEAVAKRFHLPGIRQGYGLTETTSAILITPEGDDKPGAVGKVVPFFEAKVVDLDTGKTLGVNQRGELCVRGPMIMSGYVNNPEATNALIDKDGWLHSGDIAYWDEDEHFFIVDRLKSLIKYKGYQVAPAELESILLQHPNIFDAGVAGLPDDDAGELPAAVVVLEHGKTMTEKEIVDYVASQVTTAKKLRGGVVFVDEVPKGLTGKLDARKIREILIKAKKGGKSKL
Chain of Nuclear receptor subfamily 1 group I member 3 (Homo sapiens) (Q14994 whole entry, looked up): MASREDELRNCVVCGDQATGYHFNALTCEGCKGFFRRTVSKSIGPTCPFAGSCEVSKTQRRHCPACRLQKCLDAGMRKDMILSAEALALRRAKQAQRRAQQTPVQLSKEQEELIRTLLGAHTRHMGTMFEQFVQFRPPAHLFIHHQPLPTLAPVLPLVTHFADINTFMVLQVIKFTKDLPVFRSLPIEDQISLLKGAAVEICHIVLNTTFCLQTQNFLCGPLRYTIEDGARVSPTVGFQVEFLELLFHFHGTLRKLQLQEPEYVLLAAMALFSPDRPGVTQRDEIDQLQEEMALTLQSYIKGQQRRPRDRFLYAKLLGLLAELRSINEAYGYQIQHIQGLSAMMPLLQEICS

Row | Compound | Potency [1] | Potency [2] | Potency [3] | Potency [4] | Potency [5] | Potency [6] | Potency [7] | Potency [8] | Potency [9] | Potency [10] | Potency [11] | outcome [12] | Potency [13] | Potency [14] | activity change, positive = activation ([15]; at 92.4 µM (top of the series)) | Potency [16] | Potency [17] | Potency [18] | activity change, positive = activation ([15]; at 42.5 µM (top of the series)) | Potency [19]
1 | C1=Cc2cccc3cccc1c23 | inactive | inactive | inactive | inactive | inactive | inactive | 190 nM (active) and inactive | inactive | inactive | inactive | inactive | inactive | inactive | inactive | -16.5% (inactive) and -13.1% (inactive) | inactive | inactive | inactive |  | 
2 | CCC(C)(C)c1ccc(O)cc1 | inactive | 40.4 µM (active) and 63.3 µM (active) | inactive | inactive |  | inactive | inactive | inactive | inactive | inactive | inactive | inactive | 80 µM (active) | inactive | -16.7% (inactive) and -1.98% (inactive) | inactive | inactive | inactive | -6.2% (inactive) | 
3 | O=C(Nc1ccc(Br)cc1)c1cc(Br)cc(Br)c1O | inactive and 19.3 µM (active) and 10.6 µM (active) | 3.98 µM (active) and 5.03 µM (active) and 6.92 µM (active) | 27.2 µM (active) and 16.8 µM (active) |  |  | inactive and 21.1 µM (active) | 13.6 µM (active) and 13.7 µM (active) and inactive | inactive | inactive | 38.8 µM (active) and 24.5 µM (active) | inactive |  | 28.3 µM (active) and 35.7 µM (active) and 39.1 µM (active) | 12.2 µM (active) | -31.1% (inactive) and -48% (inactive) | inactive | 21.8 µM (active) and 21.9 µM (active) | inactive and 38.9 µM (active) | -35.9% (inactive) | 
4 | C=CCc1ccc2c(c1)OCO2 | inactive | inactive |  | inactive | inactive | inactive |  |  | inactive | inactive | inactive | inactive | inactive |  |  | inactive | inactive | inactive |  | inactive
5 | O=Cc1ccco1 | inactive | inactive | inactive | inactive |  | inactive | inactive | inactive | inactive | inactive | inactive | inactive | inactive | inactive | 0.408% (inactive) and 7.35% (inactive) | inactive |  | inactive |  | 
6 | O=C(O)C(F)(F)C(F)(F)C(F)(F)C(F)(F)C(F)(F)C(F)(F)C(F)(F)F | inactive | inactive | inactive | inactive |  | inactive |  |  | inactive |  | inactive | inactive | inactive |  |  | inactive | inactive | inactive |  | 
7 | CCC(C)(c1ccc(O)cc1)c1ccc(O)cc1 | 68.5 µM (active) | inactive |  | inactive | inactive | inactive | 48.5 µM (active) | inactive | inactive | inactive |  | inactive | inactive | 54.5 µM (active) | -28.1% (inactive) and -37.5% (inactive) | inactive |  | inactive |  | 4.85 µM (active) and 3.06 µM (active)
8 | CCC(=O)O[C@H]1CC[C@H]2[C@@H]3CCC4=CC(=O)CC[C@]4(C)[C@H]3CC[C@]12C | inactive | inactive |  | inactive | inactive | inactive |  |  | inactive | 54.9 µM (active) and inactive | inactive | inactive | 101 µM (active) and inactive |  |  | inactive | 19.5 µM (active) and 23.9 µM (active) | inactive |  | inactive
9 | Cc1ccccc1[N+](=O)[O-] | inactive | inactive |  | inactive | inactive | inactive |  |  | inactive | inactive | inactive | inactive | inactive |  |  | inactive | inactive | inactive |  | inactive
10 | CCN(N=O)C(N)=O | inactive | inactive | inactive | inactive |  | inactive |  |  | inactive | inactive | inactive | inactive | inactive |  |  | inactive |  | inactive |  | 
11 | Oc1cc(Cl)ccc1Cl | inactive | inactive | inactive | inactive |  | inactive |  |  | inactive | inactive | inactive | inactive | inactive |  |  | inactive | inactive | inactive |  | 
12 | CCCCCc1cc(O)cc(O)c1 | 54.5 µM (active) | 63.6 µM (active) and 39.9 µM (active) | inactive |  | inactive | inactive and 48.6 µM (active) |  |  | inactive | inactive | inactive | inactive | 113 µM (active) |  |  |  | 24.5 µM (active) | inactive |  | 54.5 µM (active)

Source: PubChem BioAssay (Tox21)
